We go through eight compounds from PubChem BioAssay.

The structures appear in SMILES notation. Active and inactive are the calls of the source. Unless noted, the rule behind the calls is not given here.

Assay [1] is described as follows: hit retest on RPL19A-GFP reporter strain – cell-based, S. cerevisiae, flow cytometry, cherry picks, mother/daughter gates, confirmation (AID 2270;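 active = GFP response below 50% of the DMSO control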). To be noted: 3 h, at 10 µM, stronger effect = lower value, 100 = same GFP as DMSO wells. In general terms: In flow cytometry, cells or beads pass a laser one at a time.
Assay [2] in a line: yeast TOR pathway reporter LAP4-GFP change – cell-based, cherry picks, flow cytometry, mother/daughter gates, confirmation (AID 2271;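 active = GFP response above 150% of the DMSO control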;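 note: ratio of sample to DMSO plate mean so 100% equals DMSO level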). To be noted: S. cerevisiae LAP4-GFP strain, 3 h, at 10 µM, stronger effect = higher value.
Assay [3] in a line: TOR pathway CIT2 reporter hit retest – S. cerevisiae, GFP fusion, cherry picks, mother/daughter gates, confirmation (AID 2274;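 active = GFP response above 150% of the DMSO level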). To be noted: S. cerevisiae CIT2-GFP strain, flow cytometry, 3 h, at 10 µM, stronger effect = higher value.
Assay [4] is described as follows: reduced mouse 2C T cell binding to pMHC/ICAM-1 vesicles – MLPCN validation set, flow cytometry, LFA-1/ICAM-1 modulator project, pilot screen (AID 2523;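 active = response below a set limit, under 55% cells CD8-positive and vesicle-bound, and CD8 cells' 90th-percentile brightness under 279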;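 for vesicle binding response: mean PE anti-B7-1 fluorescence of CD8+ cells relative to row control; 100% = QL9-loaded vesicles with DMSO vehicle in the same plate row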). To be noted: 2C mouse CD8+ T cells, at 7 µM, stronger effect = lower value; double positive events: measured here: CD8+/vesicle+ event percentage.
For assay [5], the target named is Integrin beta-1 (Homo sapiens) + Integrin alpha-4 (Homo sapiens) (UniProt P13612+P05556). The assay is described as follows: alpha4beta1 integrin LIBS antibody binding reduction – U937 cells, HUTS-21 mAb, flow cytometry, validation set, VLA-4 allosteric modulator project, pilot screen (AID 2674;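 active = inhibition above 50%, about 3 SD of the validation set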;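 note: antibody binding induced by the VLA-4 ligand LDV present at three times its Kd; 0% = LDV ligand with antibody and no compound and 100% = antibody without LDV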). To be noted: HUTS-21 LIBS mAb binding, at 6.7 µM, stronger effect = higher value.

A short description of assay [6]: calorie-restriction mimetic ROS inhibitors, yeast – validation compound set, pilot screen (AID 2706;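 active = superoxide response below 65% of plate, a cut near 3 SD across the whole screen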;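 note: yeast exposed to compound for one week at 30 degrees C before staining; 100% = mean of all compound wells on the same plate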). To be noted: S. cerevisiae aging, superoxide DHE fluorescence; at 10 µM; stronger effect = lower value.
Assay [7] addresses Beta-adrenergic receptor kinase 1 (Homo sapiens) (UniProt P25098). Description: GRK2 binders displacing RNA aptamer, biochemical, validation, human GRK2, bead flow cytometry (AID 488806;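 active = aptamer binding inhibition above 30%, about 3 SD of noise from non-fluorescent compounds; inactive = inhibition at or below 30%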). The note with it: bead-bound GRK2, FAM-aptamer displacement, at 10 µM, stronger effect = higher value.
The target of assay [8] is AP-2 complex subunit beta (Homo sapiens) (UniProt P63010). Description: beta-arrestin/AP2 interaction blockers – biochemical, validation set, GST-AP2 beads, flow cytometry, pilot screen (AID 504541;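 active = inhibition above 54%, about 3 SD of non-fluorescent compounds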;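 note: AP2 carries R879A mutation and is captured from E. coli lysate; bead-bound FITC arrestin peptide fluorescence measuring arrestin peptide binding to AP2; 0% = DMSO wells and 100% = excess unlabeled arrestin peptide control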). To be noted: FITC arrestin peptide, at 10 µM, stronger effect = higher value.
Assay [9] can be described thus: cytosolic pH regulators acting via V-ATPase – S. cerevisiae, pHLuorin, HTS validation (AID 504600; in the data active = response above about 15%;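 note: plate controls were DMSO for no effect and reference compound for full effect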). To be noted: V-ATPase proton transport, at 10 µM, stronger effect = higher value.
In assay [10] the test system is anti-desmoglein-3 scFv antibody binding to human DSG3. Description: blockers of pathogenic pemphigus antibody–desmoglein-3 binding – biochemical, validation compound set, bead-based, flow cytometry, pilot screen (AID 588368;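 active = binding below the plate cutoff, the plate median minus 3 SD, with a reading above zero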;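 note: signal is the median channel fluorescence of bead-bound GFP antibody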). The note with it: Protein G beads, DSG3-Fc, scFv-GFP binding, at 10 µM, stronger effect = lower value.
Assay [11] relates to Botulinum neurotoxin type F light chain protease (Clostridium botulinum). Description: Clostridium botulinum type F light chain protease inhibitors, microsphere substrate cleavage, validation (AID 588459). To be noted: multiplex microsphere protease substrate cleavage assay, flow cytometry; at 10 µM; stronger effect = higher value.
The target of assay [12] is Botulinum neurotoxin type A (Clostridium botulinum) (UniProt P0DPI0). Description: BoNT/A light chain protease inhibitors, biochemical, multiplex microsphere flow cytometry, validation set (AID 588460). To be noted: at 10 µM, stronger effect = higher value.
The target in assay [13] is Lethal factor (Bacillus anthracis) (UniProt P15917). The assay is described as follows: Bacillus anthracis lethal factor inhibition, microsphere flow cytometry protease assay, validation at 10 µM (AID 588461). To be noted: multiplex microsphere protease cleavage assay, stronger effect = higher value.
Assay [14] is described as follows: Nile Red efflux blockade in pump-expressing yeast – validation compound set, multiplex, phenotypic, pilot screen (AID 588506;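 active = efflux inhibition above 0.42, the validation set average plus 4 SD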;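 note: Nile Red retained in cells so higher fluorescence means more efflux inhibition; 0 = negative control wells and 1 = enniatin B 25 µM full block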). To be noted: S. cerevisiae pump-expressing triplex, Nile Red efflux flow cytometry; at 10 µM; stronger effect = higher value.
The target of assay [15] is ATP-binding cassette sub-family B member 6 (Homo sapiens) (UniProt Q9NP58). Description: blockers of ABCB6-driven porphyrin uptake – K562-ABCB6 cells, flow cytometry, validation set, pilot screen (AID 588550;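 active = inhibition above the screen-wide mean plus 3 SD, about 51%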;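 note: 0% = DMSO wells and 100% = benzethonium chloride 70 µM positive control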). The note with it: K562-ABCB6 porphyrin accumulation, 1 h, at 10 µM, stronger effect = higher value.
Assay [16] is described as follows: AML differentiation inducers, ER-HoxA9 marrow cells – cell-based, GFP/MAC1 double positive, flow cytometry, validation set, primary screen (AID 588685;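 active = differentiation response of at least 50%, scaled between solvent and reference control, from cells with both markers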;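 note: compound exposure lasts four days before antibody staining and flow analysis; 0% = DMSO wells and 100% = 5 µM fulvestrant positive control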). To be noted: stronger effect = higher value.
[17] abbreviates: measured here: daughter cell gate.
Setting [18] is: measured here: mother cell gate.
[19] abbreviates: measured here: daughter cell gate response.
The mark [20] stands for this setting: measured here: mother cell gate response.

Chain of Beta-adrenergic receptor kinase 1 (Homo sapiens) (P25098 whole entry, looked up): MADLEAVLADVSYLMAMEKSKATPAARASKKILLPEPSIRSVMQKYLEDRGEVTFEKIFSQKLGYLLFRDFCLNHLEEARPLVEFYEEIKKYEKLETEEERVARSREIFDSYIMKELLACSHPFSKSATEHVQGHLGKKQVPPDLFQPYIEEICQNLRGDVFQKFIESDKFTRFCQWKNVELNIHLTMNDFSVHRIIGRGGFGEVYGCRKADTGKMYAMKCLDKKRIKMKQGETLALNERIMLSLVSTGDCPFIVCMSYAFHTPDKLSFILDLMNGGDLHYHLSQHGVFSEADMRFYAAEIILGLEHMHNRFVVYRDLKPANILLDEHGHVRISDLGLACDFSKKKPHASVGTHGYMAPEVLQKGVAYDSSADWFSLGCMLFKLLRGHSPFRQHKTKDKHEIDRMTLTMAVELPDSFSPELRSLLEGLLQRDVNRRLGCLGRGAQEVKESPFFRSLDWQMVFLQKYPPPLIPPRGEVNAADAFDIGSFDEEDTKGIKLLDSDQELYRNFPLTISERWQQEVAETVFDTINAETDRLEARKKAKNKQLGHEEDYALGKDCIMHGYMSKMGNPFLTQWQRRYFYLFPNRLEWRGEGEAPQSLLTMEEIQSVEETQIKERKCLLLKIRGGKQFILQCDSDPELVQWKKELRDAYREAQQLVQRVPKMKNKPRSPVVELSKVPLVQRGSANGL
Chain of ATP-binding cassette sub-family B member 6 (Homo sapiens) (Q9NP58 whole entry, looked up): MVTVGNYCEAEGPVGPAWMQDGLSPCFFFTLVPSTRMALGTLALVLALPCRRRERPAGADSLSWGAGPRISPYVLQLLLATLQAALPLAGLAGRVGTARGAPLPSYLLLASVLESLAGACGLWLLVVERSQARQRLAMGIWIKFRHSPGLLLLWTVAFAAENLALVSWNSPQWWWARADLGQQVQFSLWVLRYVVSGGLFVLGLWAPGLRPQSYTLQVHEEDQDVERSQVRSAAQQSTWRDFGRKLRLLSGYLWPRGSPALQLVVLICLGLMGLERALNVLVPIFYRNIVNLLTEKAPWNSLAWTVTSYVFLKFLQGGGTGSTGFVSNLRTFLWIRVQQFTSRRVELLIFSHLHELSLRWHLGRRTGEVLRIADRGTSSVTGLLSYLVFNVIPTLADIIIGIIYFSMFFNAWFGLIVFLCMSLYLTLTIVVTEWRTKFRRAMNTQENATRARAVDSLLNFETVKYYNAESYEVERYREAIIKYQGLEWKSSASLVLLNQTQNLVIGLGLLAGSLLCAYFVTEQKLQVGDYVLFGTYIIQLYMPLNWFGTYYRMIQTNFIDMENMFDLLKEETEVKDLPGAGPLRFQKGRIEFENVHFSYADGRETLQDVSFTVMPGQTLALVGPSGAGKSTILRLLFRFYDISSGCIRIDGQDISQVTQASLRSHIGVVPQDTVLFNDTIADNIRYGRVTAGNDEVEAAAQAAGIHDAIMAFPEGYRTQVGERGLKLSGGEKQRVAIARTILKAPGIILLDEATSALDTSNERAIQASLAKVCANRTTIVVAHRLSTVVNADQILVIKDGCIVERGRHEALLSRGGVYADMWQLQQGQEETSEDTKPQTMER
Chain of Lethal factor (Bacillus anthracis) (P15917 whole entry, looked up): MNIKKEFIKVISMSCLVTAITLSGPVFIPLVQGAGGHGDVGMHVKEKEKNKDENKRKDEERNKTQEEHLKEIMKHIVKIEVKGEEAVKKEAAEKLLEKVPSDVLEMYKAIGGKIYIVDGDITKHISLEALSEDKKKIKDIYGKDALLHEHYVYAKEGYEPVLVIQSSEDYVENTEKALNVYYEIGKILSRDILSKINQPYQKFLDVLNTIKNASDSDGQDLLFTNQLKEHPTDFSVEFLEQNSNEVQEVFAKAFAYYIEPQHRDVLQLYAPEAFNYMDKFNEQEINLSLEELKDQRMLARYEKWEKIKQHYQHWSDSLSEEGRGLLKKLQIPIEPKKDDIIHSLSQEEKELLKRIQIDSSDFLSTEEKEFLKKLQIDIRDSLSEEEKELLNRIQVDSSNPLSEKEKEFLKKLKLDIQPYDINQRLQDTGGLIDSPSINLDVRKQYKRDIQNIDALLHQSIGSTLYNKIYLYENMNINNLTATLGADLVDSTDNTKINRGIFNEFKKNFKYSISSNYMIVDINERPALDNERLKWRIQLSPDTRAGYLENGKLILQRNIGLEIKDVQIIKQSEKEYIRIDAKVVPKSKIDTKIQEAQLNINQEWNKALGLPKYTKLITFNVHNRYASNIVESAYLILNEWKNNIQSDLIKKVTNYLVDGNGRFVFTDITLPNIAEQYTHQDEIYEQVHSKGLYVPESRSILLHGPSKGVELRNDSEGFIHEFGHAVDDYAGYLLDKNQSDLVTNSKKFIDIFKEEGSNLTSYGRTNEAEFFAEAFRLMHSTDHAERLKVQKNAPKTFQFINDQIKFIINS
Chain of AP-2 complex subunit beta (Homo sapiens) (P63010 whole entry, looked up, one chain of several): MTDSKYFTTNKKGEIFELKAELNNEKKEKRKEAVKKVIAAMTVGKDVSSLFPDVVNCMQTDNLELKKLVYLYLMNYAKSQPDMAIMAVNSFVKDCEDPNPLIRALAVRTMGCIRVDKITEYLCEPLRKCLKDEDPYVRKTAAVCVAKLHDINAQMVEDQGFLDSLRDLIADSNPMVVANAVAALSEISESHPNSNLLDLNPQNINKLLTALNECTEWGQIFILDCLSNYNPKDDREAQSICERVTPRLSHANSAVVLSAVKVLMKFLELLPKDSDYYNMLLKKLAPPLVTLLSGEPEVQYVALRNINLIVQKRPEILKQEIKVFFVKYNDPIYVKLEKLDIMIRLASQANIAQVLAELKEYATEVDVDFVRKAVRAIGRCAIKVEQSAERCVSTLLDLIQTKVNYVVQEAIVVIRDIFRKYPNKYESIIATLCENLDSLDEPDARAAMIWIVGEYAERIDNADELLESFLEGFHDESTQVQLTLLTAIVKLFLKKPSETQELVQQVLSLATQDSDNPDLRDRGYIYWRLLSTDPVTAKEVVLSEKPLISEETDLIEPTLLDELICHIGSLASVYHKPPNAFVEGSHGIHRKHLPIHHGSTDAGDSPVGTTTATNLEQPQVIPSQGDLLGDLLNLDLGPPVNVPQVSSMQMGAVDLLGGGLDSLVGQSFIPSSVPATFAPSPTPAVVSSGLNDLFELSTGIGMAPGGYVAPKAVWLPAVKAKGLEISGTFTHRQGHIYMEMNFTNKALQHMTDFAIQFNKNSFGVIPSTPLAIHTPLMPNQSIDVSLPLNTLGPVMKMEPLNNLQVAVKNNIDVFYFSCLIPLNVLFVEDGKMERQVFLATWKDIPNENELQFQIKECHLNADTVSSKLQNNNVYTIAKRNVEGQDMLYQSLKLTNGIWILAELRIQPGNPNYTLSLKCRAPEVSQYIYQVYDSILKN
Chain of Botulinum neurotoxin type A (Clostridium botulinum) (P0DPI0 whole entry, looked up): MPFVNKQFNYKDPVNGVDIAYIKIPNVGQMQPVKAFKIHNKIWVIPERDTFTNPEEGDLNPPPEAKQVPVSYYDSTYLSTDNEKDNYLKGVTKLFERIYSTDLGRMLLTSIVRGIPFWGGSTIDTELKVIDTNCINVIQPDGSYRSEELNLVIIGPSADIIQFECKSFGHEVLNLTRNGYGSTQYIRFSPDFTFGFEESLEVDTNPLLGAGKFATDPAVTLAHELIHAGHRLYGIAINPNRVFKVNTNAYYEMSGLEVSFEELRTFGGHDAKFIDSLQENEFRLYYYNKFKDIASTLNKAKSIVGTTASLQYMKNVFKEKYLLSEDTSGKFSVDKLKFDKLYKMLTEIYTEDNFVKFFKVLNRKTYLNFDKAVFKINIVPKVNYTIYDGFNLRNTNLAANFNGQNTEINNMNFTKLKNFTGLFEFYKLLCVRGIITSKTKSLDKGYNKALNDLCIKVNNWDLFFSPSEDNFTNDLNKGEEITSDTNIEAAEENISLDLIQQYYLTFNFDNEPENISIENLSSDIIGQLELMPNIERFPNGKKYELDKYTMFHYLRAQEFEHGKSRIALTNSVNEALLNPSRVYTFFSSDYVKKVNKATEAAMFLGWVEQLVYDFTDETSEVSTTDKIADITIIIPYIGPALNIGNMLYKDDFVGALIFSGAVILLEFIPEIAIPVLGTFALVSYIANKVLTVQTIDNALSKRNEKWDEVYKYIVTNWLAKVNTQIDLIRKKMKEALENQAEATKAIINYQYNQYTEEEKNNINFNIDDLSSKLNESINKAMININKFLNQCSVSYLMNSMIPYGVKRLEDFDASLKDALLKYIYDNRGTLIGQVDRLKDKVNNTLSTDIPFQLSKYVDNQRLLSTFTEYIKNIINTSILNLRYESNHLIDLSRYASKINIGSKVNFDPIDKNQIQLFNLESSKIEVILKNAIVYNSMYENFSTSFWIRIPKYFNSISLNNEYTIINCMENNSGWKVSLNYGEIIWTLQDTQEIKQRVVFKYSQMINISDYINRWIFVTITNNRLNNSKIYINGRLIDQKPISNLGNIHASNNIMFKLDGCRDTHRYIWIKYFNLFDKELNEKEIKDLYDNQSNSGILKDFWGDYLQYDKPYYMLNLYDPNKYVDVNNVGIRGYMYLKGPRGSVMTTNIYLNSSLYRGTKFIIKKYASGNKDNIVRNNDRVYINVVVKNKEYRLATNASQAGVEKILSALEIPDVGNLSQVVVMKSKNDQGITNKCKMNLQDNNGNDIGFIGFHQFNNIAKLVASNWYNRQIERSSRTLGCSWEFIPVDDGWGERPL

For the compound `O=C1NC(=O)N(Cc2ccco2)C(=O)/C1=C/c1ccc(-c2cccc([N+](=O)[O-])c2)o1`, the GFP response vs DMSO is 102% (inactive) in [1], 102% in [1] (setting [17]) and 96.7% in [1] (setting [18]). Further, the results for the GFP response relative to DMSO in [2], in assay [2] (setting [19]) and in assay [2] (setting [20]) were 167% (active), 151% and 176%, respectively. Further, the GFP response, % of DMSO is 93% (inactive) in assay [3], 95.6% in assay [3] (setting [17]) and 85.8% in assay [3] (setting [18]).

Take `O=C1NC(=S)N(c2ccccc2)C(=O)/C1=C/c1ccco1`: the GFP response vs DMSO in assay [1] is 98.8% (inactive); in assay [1] (setting [18]), 91.4%. Besides, the values for the GFP response relative to DMSO in assay [2], in assay [2] (setting [19]) and in assay [2] (setting [20]) were 112% (inactive), 116% and 111%, respectively. Besides, the GFP response, % of DMSO in assay [3] is 84.8% (inactive); in [3] (setting [18]), 65.5%.

The term inhibition denotes the change of the read-out against control, counted positive when it falls. On to `C[C@]12CC[C@@H]3c4ccc(O)c(O)c4CC[C@H]3[C@@H]1CC[C@@H]2O`, for which, in [4], the double positive events worked out at 51%. In [4], the vesicle binding response was 107% (inactive). Further, the inhibition is 27.7% (inactive) in assay [5]; 1.47% (inactive) in assay [8]; 0.2% (inactive) in [11]; -0.1% (inactive) in assay [12]; 2% (inactive) in assay [13]; 7% (inactive) in assay [15]. The superoxide response (% of plate) in [6] is 101% (inactive). Also, in assay [7], the aptamer binding inhibition was -1% (inactive). Moreover, in [9], the response is -0.32% (inactive). Further, the binding (% of control) in assay [10] is 108% (inactive). Further, the efflux inhibition (fraction of control) in assay [14] is -0.28 (inactive). Further, the differentiation response in [16] was 3.03% (inactive).

For `CCC(COC(=O)c1cc(OC)c(OC)c(OC)c1)(c1ccccc1)N(C)C` (stereo not drawn), in [4], the double positive events stood at 73.3%. In addition, in assay [4], the vesicle binding response is 306% (inactive). The inhibition in assay [5] was 1.44% (inactive); in [8], -3.75% (inactive); in assay [11] it was -3.5% (inactive); in [12] it was -2.8% (inactive); in assay [13], -8.8% (inactive); in [15], 15% (inactive). Also, the superoxide response (% of plate) in assay [6] is 93.6% (inactive). For the same compound, the aptamer binding inhibition in assay [7] is 1% (inactive). Further, the response in assay [9] is -2.48% (inactive). Moreover, the binding (% of control) in [10] was 98.7% (inactive). In addition, in assay [14], the efflux inhibition (fraction of control) is 0.04 (inactive). Besides, the differentiation response in [16] was -3.02% (inactive).

Compound `CN1[C@@H]2CC[C@H]1CC(OC(=O)C1C=Nc3ccccc31)C2` (stereo partly drawn) displayed a double positive events in [4] of 52.3%. Moreover, the vesicle binding response in [4] was 136% (inactive). The inhibition was 20.3% (inactive) in assay [5]; -15.4% (inactive) in assay [8]; 1.4% (inactive) in [11]; -0.6% (inactive) in [12]; 4.3% (inactive) in assay [13]; 7% (inactive) in assay [15]. Further, the superoxide response (% of plate) in [6] is 111% (inactive). The aptamer binding inhibition in assay [7] was 0% (inactive). In addition, in [9], the response is -15% (inactive). Also, the binding (% of control) in [10] was 93.3% (inactive). For the same compound, in [14], the efflux inhibition (fraction of control) is -0.2 (inactive). Further, in assay [16], the differentiation response was -3.43% (inactive).

With `CN1C(=O)C(=Cc2ccc(Sc3ccccc3)o2)C(=O)N(C)C1=S`, the figures for the GFP response vs DMSO in [1], in assay [1] (setting [17]) and in assay [1] (setting [18]) were 98.2% (inactive), 94.4% and 91.3%, respectively. Besides, the GFP response relative to DMSO was 126% (inactive) in assay [2], 114% in [2] (setting [19]) and 130% in assay [2] (setting [20]). Also, the GFP response, % of DMSO is 99.3% (inactive) in assay [3], 117% in assay [3] (setting [17]) and 84% in assay [3] (setting [18]).

As for `CS(=O)(=O)Nc1ccc([N+](=O)[O-])cc1Oc1ccccc1`, the figures for the inhibition in assay [11] and in assay [12] were 0% (inactive) and -0.9% (inactive), respectively.

The compound `CC(CCc1ccccc1)NC(C)C(O)c1ccc(O)cc1` (stereo not drawn) returned a double positive events in assay [4] of 49%. The vesicle binding response in assay [4] was 166% (inactive). The inhibition in assay [5] is -20.8% (inactive); in assay [8], 2.09% (inactive); in assay [11], -3.5% (inactive); in assay [12], -0.8% (inactive); in [13], -0.5% (inactive); in assay [15], 10% (inactive). The superoxide response (% of plate) in assay [6] was 111% (inactive). Besides, the aptamer binding inhibition in [7] was 1% (inactive). Further, the response in assay [9] was 5.84% (inactive). For the same compound, in assay [10], the binding (% of control) is 95.4% (inactive). In addition, the efflux inhibition (fraction of control) in assay [14] is -0.28 (inactive). Besides, in assay [16], the differentiation response was -16.4% (inactive).
